# Screening data: PubChem, Corson Lab, School of Medicine, Indiana University
# FECH inh = inhibitors of human ferrochelatase, primary screen, biochemical, purified FECH, Ni-mesoporphyrin absorbance | 20,000 compounds, 3.3% hits | Ni-mesoporphyrin absorbance 550 nm | calls only at 10 µM (by protocol) | Ferrochelatase, mitochondrial (Homo sapiens), P22830;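 active means enzyme reaction rate more than 3 SD below the solvent-only control wells on the same plate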;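 further: lower slope than DMSO wells means FECH inhibition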
# Target sequence (P22830 whole entry, looked up): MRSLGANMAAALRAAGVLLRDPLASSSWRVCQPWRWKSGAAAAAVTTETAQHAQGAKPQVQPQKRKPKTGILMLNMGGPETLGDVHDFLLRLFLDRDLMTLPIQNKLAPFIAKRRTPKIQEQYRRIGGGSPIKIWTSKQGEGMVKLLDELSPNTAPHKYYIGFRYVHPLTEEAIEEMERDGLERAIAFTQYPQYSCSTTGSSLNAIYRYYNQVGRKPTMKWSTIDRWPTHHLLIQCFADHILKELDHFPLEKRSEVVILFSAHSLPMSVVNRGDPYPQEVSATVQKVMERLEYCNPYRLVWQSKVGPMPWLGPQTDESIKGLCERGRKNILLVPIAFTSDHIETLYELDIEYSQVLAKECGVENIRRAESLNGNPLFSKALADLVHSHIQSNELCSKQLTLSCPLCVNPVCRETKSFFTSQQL
# Active calls of the source: *; i = inactive; + = active, no number. This is one part of a sample in which hits are shown more often than they occur.
SMILES,FECH inh
COc1cc(Nc2cc(-n3nc(C)cc3C)ncn2)cc(OC)c1,+
CCCc1cc(=O)n2[nH]c(CNc3ccc(C)c(Cl)c3)nc2n1,+
CCc1c(C)nn(CCNc2nc(C3CCCC3)nc3c2CNC3)c1C,i
CSc1nc(NC2CCCCC2C)c(C#N)c(-c2ccccc2)n1 (centres undefined),i
Cc1ccc(CNC(=O)C2(C)Cn3nc(C(=O)NCCc4cccs4)cc3C(=O)N2C)cc1 (centres undefined),i
COc1cccc(-c2noc(CSCC(=O)Nc3ccccc3C(F)(F)F)n2)c1,i
Cc1cccc(-c2cc(N3CCN(S(=O)(=O)c4c(C)noc4C)CC3)ncn2)c1,i
CCOc1ccc(Nc2nc(N(CC)CC)nc3c2cnn3-c2ccccc2)cc1,i
Cc1cc(C)cc(S(=O)(=O)Nc2cnc(N(CC(C)C)CC(C)C)c(C(=O)O)c2)c1,i
CC(=O)c1ccc(NC(=O)CN2CCCN(Cc3cccc(C)c3)S2(=O)=O)cc1,i
CC(CNC(=O)CCC(=O)NC1CCCC1)c1ccc(Cl)cc1 (centres undefined),i
CCN1C(SCC(=O)Nc2c(C)cccc2C)=NS(=O)(=O)c2ccccc21,+
CCC(=O)Nc1cccc(C(=O)NCc2sc(C)nc2CC)c1,+
Cc1nc2ncnn2c(Sc2ccccc2NC(=O)c2ccc(Cl)cc2)c1C,i
CCN1C(SCC(=O)Nc2cc(Cl)ccc2OC)=NS(=O)(=O)c2ccccc21,i
CCOC(=O)C1CCCN(S(=O)(=O)c2cc(N3C(=O)CCS3(=O)=O)ccc2C)C1 (centres undefined),+
Cc1ccc(S(=O)(=O)N2CCC(CC(=O)N3CCN(c4ccccc4)CC3)CC2)cc1,i
Cc1ncc(-c2c(-c3ccccc3)ncn2CCCOc2cccnc2)[nH]1,i
CC(Sc1ccccn1)C(=O)N1CCn2c(C(N)=O)cnc2C1 (centres undefined),i
COc1ccc(CNC(=O)C2CCCN2c2nnc(N3CCCC3=O)s2)cc1OC (centres undefined),+
CCc1ccc(S(=O)(=O)N2CCN(Cc3nc4cccnc4n3-c3ccc(C)cc3)CC2)cc1,i
COc1ccc(C(=O)N(Cc2nc3nc(C)cc(C)n3n2)c2cccc(C)c2)cc1,+
CC(C)Oc1cc(N2CCCN(C(=O)C3CCCO3)CC2)nc(N)n1 (centres undefined),i
CC(=O)NCC(=O)N1CCC(c2nc(-c3ccc(Cl)cc3)no2)CC1,i
CCOc1ccc(NC(=O)N2CCC(n3cnc4cccnc43)CC2)cc1,i
SMILES,FECH inh
CCc1c(C)nc2ncnn2c1Sc1ccc(NC(=O)NCc2ccc(F)cc2)cc1,i
CC(C)CN(C)C(=O)c1cn(C(c2ccccc2)c2ccccc2)nn1,i
CN(CC1COCCO1)C(=O)c1nccc2ccccc12 (centres undefined),+
CNC(=O)c1ccc(Cn2c(=O)c3cc(OC)c(OC)cc3n(CC(N)=O)c2=O)cc1,i
Cc1cc(Nc2ccccc2)nc(Nc2ccc(NC(=O)c3ccccc3)cc2)n1,i
CCOc1ccccc1NS(=O)(=O)c1cc(C(=O)N2CCCC2)cs1,i
CCc1cc(Sc2ccc(NC(=O)Nc3ccc(Cl)cc3)cc2)n2ncnc2n1,+
CCc1ccccc1NCc1cc(=O)n2[nH]c(NCc3ccccc3)nc2n1,i
CCc1c(C)nc2ncnn2c1Sc1ccc(NC(=O)Nc2cc(C)ccc2OC)cc1,i
COc1cc(-c2cccs2)cc2c1OCCN(Cc1cc(=O)[nH]c(=O)[nH]1)C2,i
CCNC(=O)N1CCC(NC(=O)CSC(C)C)CC1,i
CCOC(=O)c1ccccc1NC(=O)CN1CCN(Cc2ccccc2C)S1(=O)=O,i
CN1C(=O)c2cc(C(=O)NCCCN3CCCCCC3)nn2CC1(C)C(=O)NCc1ccc(F)cc1 (centres undefined),i
Cc1ccccc1-c1nc2nc(CNc3ccc(Br)cc3)cc(=O)n2[nH]1,+
O=C(CN1CCN(Cc2ccccc2F)S1(=O)=O)Nc1ccc(F)c(Cl)c1,i
O=c1c(Nc2ccc(Cl)cc2)c(-c2ccc3c(c2)CCCC3)c1=O,i
Cc1ccc(C(=O)NCCn2c(CCc3ccccc3)nc3cccnc32)cc1C,i
CCOc1ccccc1C(=O)Nc1cc(C)nn1-c1ncnc2c1cnn2-c1cccc(C)c1C,i
Cc1cc(N2CCCC2)nc(Nc2ccc(NC(=O)c3ccc(C(F)(F)F)cc3)cc2)n1,i
CCC(C)NC(=O)NCCc1nc2cccnc2n1Cc1ccccc1 (centres undefined),i
Cc1cc(C)n2nc(CN(c3ccc(F)cc3)S(=O)(=O)c3ccccc3)nc2n1,i
O=S(=O)(c1ccccc1)n1cccc1CN1CC[C@H]2CC[C@@H](C1)N2,i
CC(C)c1cc(C(=O)NCCc2nc3c(s2)CCC3)n(C)n1,i
CCOC(=O)c1ccccc1NC(=O)CN1CCN(Cc2ccc(F)cc2Cl)S1(=O)=O,+
Cc1ccc(CNc2ncnc3oc4c(c23)CCCC4)o1,i
COc1ccc(N2C(=O)CCS2(=O)=O)cc1S(=O)(=O)NCc1ccccc1F,i
Cc1cccc(C(C(=O)NCc2cnc(C)cn2)N(C)C)c1 (centres undefined),i
